# Screens deposited in PubChem by National Center for Advancing Translational Sciences (NCATS).
# Only some compounds are listed: those with a hit (about 5.7% of all), similar ones and a draw of the others.
# B2AR arrestin: qHTS assay of beta-arrestin-biased ligands of beta2-adrenergic receptor; Beta-2 adrenergic receptor (Homo sapiens), P07550; beta-arrestin recruitment to beta2AR, cell-based reporter; Potency, µM (doses to about 46.1 µM), actives largely listed as activators; 330,000 compounds, 0.02% hits; AID 492947, 2010; also: nearly all actives have a fitted effect of over 65% in size
# NPSR antagonist: qHTS Assay for Antagonists of the Neuropeptide S Receptor: cAMP Signal Transduction; Q6W5P4; CHO-NPSR cells, cAMP TR-FRET, antagonist mode; Potency, µM (highest dose often 38.3 µM), usual class: inhibitors; 220,000 compounds, 1% hits; AID 1461, 2008; also: nearly all actives have a fitted effect of over 50% in size
# Target sequence (Q6W5P4 whole entry, looked up): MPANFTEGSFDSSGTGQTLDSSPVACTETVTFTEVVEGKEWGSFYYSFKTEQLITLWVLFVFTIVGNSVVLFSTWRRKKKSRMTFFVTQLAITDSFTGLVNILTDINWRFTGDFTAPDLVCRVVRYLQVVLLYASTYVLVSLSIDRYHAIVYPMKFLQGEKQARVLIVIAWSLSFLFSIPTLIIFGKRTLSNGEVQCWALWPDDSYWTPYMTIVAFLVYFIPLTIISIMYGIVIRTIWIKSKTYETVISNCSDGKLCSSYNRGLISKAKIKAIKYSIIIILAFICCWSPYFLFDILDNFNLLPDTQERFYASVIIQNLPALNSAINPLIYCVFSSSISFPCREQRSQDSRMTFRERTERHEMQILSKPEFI
# RORg inh: qHTS for inhibitors of ROR gamma transcriptional activity; Nuclear receptor ROR-gamma (Mus musculus), P51450; Drosophila S2 Gal4-RORgamma UAS-luciferase reporter, 20 h; Potency, µM (doses to about 53.6 µM), hits mostly inhibitors; 310,000 compounds, 5.4% hits; also: nearly all actives have a fitted effect of over 60% in size
#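 ROR gamma transcriptional activity was tracked as Gal4-UAS luciferase output in stably transfected Drosophila Schneider cells, with compound added 1 hr before 700 uM copper sulfate induction and a 20 hr ambient-temperature incubation.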
# Gal4-VP16 FLuc: VP16 counterscreen qHTS for inhibitors of ROR gamma transcriptional activity | Drosophila S2 Gal4-VP16 UAS-luciferase, luminescence, 20 h | 310,000 compounds, 3.5% hits | Potency, µM (titrated, usually from 53.6 µM), usual class: inhibitors | AID 2546, 2010;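 also: Gal4-VP16 expression switched on by copper sulfate through the metallothionein promoter; nearly all actives have a fitted effect of over 50% in size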
# A number is an active result; 0 = inactive; ? = inconclusive; - = no result shown; [ ] = dose if it differs, or a comment. Calls follow the shape of the dose curve; as a rule, active = well fitted curve in the direction sought with a large enough effect; inconclusive = small, poorly fitted or top-dose-only effect, or another doubt; inactive = no such curve, though single readings can be large; an effect the other way counts as inactive or inconclusive.
SMILES,B2AR arrestin,NPSR antagonist,RORg inh,Gal4-VP16 FLuc
CNC(=O)NC(=O)CSc1nc2cc(C(=O)OC)ccc2c(=O)n1-c1ccccc1,0,0,0,22.4µM
CCNC(=S)N(CCc1c(C)[nH]c2ccc(C)cc12)Cc1cccs1,0,0,7.08µM,?
CC1(C)Cc2c(sc3nc(-c4cccs4)n(N)c(=O)c23)CO1,0,0,?,16µM
Cc1ccc(-c2csc(N3CCN(c4cc5c(cc4Cl)nc(-c4ccncc4)n5CCN4CCCCC4)CC3)n2)cc1,0,-,8.9µM,0
COc1ccc2nc(NC(=O)c3cccc(-c4cc5ccccc5oc4=O)c3)sc2c1,0,?,10µM,10µM
CCOC(=O)c1sc(NC(=O)CSc2n[nH]c(-c3ccccc3)n2)c(C#N)c1C,0,0,1.26µM,5.62µM
Cc1ccc(-n2c(-c3cn(C)nc3C)n[nH]c2=S)cc1,0,0,10µM,0
C=C(C)Cn1c(SCC(=O)N/N=C/c2c(O)ccc3ccccc23)nc2ccccc2c1=O,0,0,0.63µM,2.5µM
COc1ccc(-c2nc(C(=O)N3CCN(C)CC3)sc2-c2ccc(OC)cc2)cc1,-,-,0,0
CC(C)N1C(=O)/C(=C/c2nc3ccccc3c(=O)n2-c2ccccc2)c2ccccc21,0,10µM,?,0[0.365 µM]
CC(C(=O)c1ccc(-c2ccccc2)cc1)[n+]1ccccc1 (stereo unspecified),0,0,?,0
COc1ccc(COC(=O)N/N=C2/C[C@@H](O)[C@@H](O)[C@@H]3[C@@H]4C(=O)N(C5CCCCC5)C(=O)[C@H]4CC[C@@H]23)cc1,-,-,0[10 µM],0[10 µM]
Cc1cccc(NC(=O)c2cc([N+](=O)[O-])ccc2N2CCCCC2)n1,0,10µM,0,0
COc1cccc(C(=O)NC2=NCCS2)c1,0,0,10µM,?
Cc1c(C(=O)N2CCCC2)c(S(=O)(=O)Nc2ccccc2)c(C)n1C,0,-,0,0
O=C(NCCc1cccc(Cl)c1)c1ccc(OC2CCN(Cc3ccccn3)CC2)cc1,0,-,18µM,0
CC(=O)OC[C@@H]1O[C@@H](O/N=C2/C[C@@H](O)[C@@H](O)[C@@H]3[C@@H]4C(=O)N(C5CCCCC5)C(=O)[C@H]4CC[C@H]23)[C@H](OC(C)=O)[C@H](OC(C)=O)[C@@H]1OC(C)=O,-,-,0[10 µM],0[10 µM]
Cc1cc(C)c(S(=O)(=O)/N=C2/C=C(Sc3ncn[nH]3)C(=O)c3ccccc32)cc1C,0,?,4µM,3.2µM
Cc1cc(C(=O)COC(=O)c2ccc[nH]c2=O)c(C)n1C,0,0,?,?
COc1ccc(N2CCC(CNC(=S)Nc3cccc(C)c3)C2)cc1 (stereo unspecified),0,0,4µM,5µM
O=C(CC(=O)Nc1nc(C23CC4CC(CC(C4)C2)C3)cs1)NCCO,0,0,0,0
COc1ccc(OC)c(Cc2nnc(CCC(=O)NC3C4CC5CC(C4)CC3C5)o2)c1 (stereo unspecified),0,0,0,0
CCCCC1C(=O)N(c2ccccc2)N(c2ccc(O)cc2)C1=O (stereo unspecified),0,-,4.5µM,5.6µM
O=C(NC(=S)NCc1ccccc1)c1cccc([N+](=O)[O-])c1,0,-,6.31µM,5.62µM
O=C(CSc1nnc(NC2CC2)s1)NN1C(=O)NC2(CCCCC2)C1=O,0,-,-,-
SMILES,B2AR arrestin,NPSR antagonist,RORg inh,Gal4-VP16 FLuc
Cc1cc(=O)n2c3ccccc3n(CC(O)CN3CCCC3)c2c1C#N (stereo unspecified),0,0,0,0
O=C(Cc1ccccc1)NNC(=S)NC(=O)c1cccs1,0,0,?,0
COc1ccc(/C=C2\CCCC3C2=NC(=S)NC3c2ccc(OC)cc2)cc1 (stereo unspecified),0,0,6.3µM,13µM
O=C(Cc1ccc(Br)cc1)Nc1nc2ccccc2[nH]1,0,0[7.67 µM],?,0
COC(=O)[C@@]1(Cc2ccccc2)[C@H]2c3cc(C(=O)N(C)C)n(Cc4ccc(S(C)(=O)=O)cc4)c3C[C@H]2CN1C(=O)c1ccccc1,-,-,?,0
CCn1c(=S)[nH]c2cc(C(=O)OC)ccc2c1=O,0,0,12.6µM,11.2µM
O=C(Nc1cccc(F)c1)N1CC2(CCN(C(=O)c3ccncc3)CC2)C1,-,-,0,0
C[C@H](NC(=O)c1[nH]cnc1C(=O)Nc1ccc(CNC(=O)OC(C)(C)C)cc1)C(=O)OC(C)(C)C,0,?,8.9µM,?
Cc1cc(S(=O)(=O)NCc2ccncc2)c(C)cc1Br,0,-,0,10µM
NCCCCCc1nnc(SCc2ccc(Cl)cc2Cl)o1,0,0,8.9µM,5.6µM
COc1cccc(Nc2ncc3nc(C)c(=O)n(CCc4ccccc4)c3n2)c1,-,-,0,0
COc1ccc(C(C)=O)cc1CSc1nnc(-c2ccncc2)n1C,0,0,0,0
CCCCN(C(=O)C1CC(=O)N(c2ccc(OC)cc2OC)C1)c1c(N)n(CC(C)C)c(=O)[nH]c1=O (stereo unspecified),0,-,0,0
CCN(CCn1cccn1)C(=O)C1CCC(=O)N(CCc2cccc(F)c2)C1 (stereo unspecified),0,-,0,0
O=C(Cc1ccc(Br)cc1)NC1CCSC1=O (stereo unspecified),0,0,0,0
COC(=O)N/N=C/c1cn(CCOc2ccccc2OC)c2ccccc12,0,-,0,0
CCCCn1c(N)c(N(CC(C)C)C(=O)c2cccc(-n3cnnn3)c2)c(=O)[nH]c1=O,0,-,-,-
CCOC(=O)C1(CC2CCCCO2)CCN(Cc2nccn2-c2ccc(OC)cc2)CC1 (stereo unspecified),0,0,7.1µM,?
C=C(C)COc1ccc(-c2[nH]ncc2-c2ccc(OC)c(OC)c2)c(O)c1,0,0,1.8µM,2.5µM
CC(=O)Nc1ccn(C2OC(C(COC(C)=O)NC(=O)C(COCc3ccccc3)NC(=O)OC(C)(C)C)C(OC(C)=O)C2OC(C)=O)c(=O)n1 (stereo unspecified),-,-,0,0
CCOC(=O)c1cc(-c2ccccc2)sc1NC(=S)Nc1cc(C)ccn1,0,0,1µM,2.2µM
COc1ccc(NC(=O)CSC2CC(=O)N(c3ccc4c(c3)OCCO4)C2=O)cc1 (stereo unspecified),0,0,?,5µM
COc1ccc(C(=O)N2CCN(c3ccc(NC(=O)Cc4ccccc4)cc3)CC2)cc1,0,-,0,0
O=C1C([N+](=O)[O-])=C(O)c2cccc3cccc1c23,0,-,?,17.8µM
O=C(O)c1nn(-c2cccc(Cl)c2)c(=O)cc1O,0,0,0,0
SMILES,B2AR arrestin,NPSR antagonist,RORg inh,Gal4-VP16 FLuc
Cc1ccc(C(=O)N/N=C\C=C\c2ccc(Br)cc2)cn1,0,0,0.562µM,2.24µM
CCCCOC(=O)CNc1n[nH]c(=S)[nH]c1=O,0,10µM,0,0
CCCCc1ccc(NC(=S)N2CCN(C)CC2)cc1,0,-,11.2µM,?
Cc1ccccc1CCNC(=O)c1ccc(Cl)c(S(=O)(=O)N2CC(C)OC(C)C2)c1 (stereo unspecified),0,-,-,-
CC(C)=CCC/C(C)=C/CO/N=C1/[C@H]2O[C@@H]2[C@@H](O)[C@H]2[C@H]1CCn1c(=O)n(Cc3cc4c(cc3Cl)OCO4)c(=O)n12,-,-,0[10 µM],0[10 µM]
COc1ccc2nc3cccc(OC)c3nc2c1,0,0,?,?
COc1cc(OC)cc(C(=O)OC/C(O)=C(\C#N)c2nc3ccccc3[nH]2)c1,0,0,6.3µM,18µM
Cc1sc2nc(-c3ccncc3)[nH]c(=O)c2c1-c1ccccc1,0,0,0,0
CCN(CC)c1ccc(/C=N\NC(=O)c2cccc3cc[nH]c23)cc1,0,0,7.1µM,18µM
Fc1ccc(CSc2nnc(-c3ccccn3)o2)cc1,0,-,?,0
Cc1ccccc1NC(=O)CSc1nnc(-c2ccccc2)n1-c1ccccc1,0,0,0,0
Cc1ccc(-n2c(C)cc(/C=N/NC(=O)c3ccncc3)c2C)c(C)c1,0,0,0,0
